# Laboratory results published in PubChem BioAssay (NCI).
# About 83,000 compounds went through this panel and 20% of them were active in at least one assay; those are over-represented in the sample as a whole.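 Cell lines were cultured in 96-well plates, exposed to a single compound concentration, and assessed for percent growth 48 hours later.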 Unmarked numbers belong to inactive results. The source made the active and inactive calls. Rule for the calls: active = growth percent below 10; inactive = the rest.
# Legend:
# Assay in all cases: NCI-60 one-dose screen, 48 h (100 = growth as untreated, 0 = no growth, -100 = all killed)
# [1] = test system: MDA-MB-468 breast; settings: 10 µM unless noted
# [2] = test system: NCI-H226 lung; settings: 10 µM
# [3] = test system: NCI-H322M lung; settings: 10 µM
# [4] = test system: HOP-62 NSCLC; settings: 10 µM
# [5] = test system: NCI-H460 lung; settings: 10 µM
# [6] = test system: A549/ATCC NSCLC; settings: 10 µM
# [7] = test system: COLO 205 colon; settings: 10 µM
# [8] = test system: DU-145 prostate; settings: 10 µM
# [9] = test system: K-562 leukemia; settings: 10 µM
# [10] = test system: SF-539 CNS; settings: 10 µM
# [11] = test system: M14 melanoma; settings: 10 µM
# [12] = test system: HCT-15 colon; settings: 10 µM
# [13] = test system: HT29 colon; settings: 10 µM
# [14] = test system: SNB-75 CNS; settings: 10 µM
# [15] = test system: U251 CNS; settings: 10 µM
# [16] = test system: LOX IMVI melanoma; settings: 10 µM
# [17] = test system: MOLT-4 leukemia; settings: 10 µM
# [18] = test system: SR leukemia; settings: 10 µM
# [19] = test system: RPMI-8226 leukemia; settings: 10 µM
# [20] = test system: SK-OV-3 ovarian; settings: 10 µM
smiles,measurement,setting,value
O=C(CC1(O)C(=O)Nc2ccc(Br)cc21)c1ccc(Cl)cc1 (stereo not drawn),growth,[1],100%
COc1cccc(O)c1/C=C1\SCc2cc3c(OC)cccc3[o+]c21,growth,[2],98.2%
same,growth,[3],103%
same,growth,[4],105%
same,growth,[5],127%
same,growth,[6],108%
same,growth,[7],140%
same,growth,[8],114%
same,growth,[9],106%
same,growth,[10],98%
same,growth,[11],106%
same,growth,[12],111%
same,growth,[13],113%
same,growth,[14],115%
same,growth,[15],114%
same,growth,[16],103%
same,growth,[17],112%
same,growth,[18],98%
same,growth,[19],107%
same,growth,[20],118%
same,growth,[1],112%
CN(C[C@H]1Cc2c(cccc2N2CCN(Cc3ccccn3)CC2)CN1)[C@H]1CCCc2cccnc21,growth,[1],63.4%
COc1ccc(C(=O)COc2ccc(NC(=O)Nc3ccc(Cl)c(C(F)(F)F)c3)cc2)cc1,growth,[2],4.95% (active)
same,growth,[3],36.3%
same,growth,[4],42.8%
same,growth,[5],25.5%
same,growth,[6],18.5%
same,growth,[7],7.1% (active)
same,growth,[8],47.3%
same,growth,[9],37.5%
same,growth,[10],33.7%
same,growth,[11],19%
same,growth,[12],8.56% (active)
same,growth,[13],21.1%
same,growth,[14],33%
same,growth,[15],24.3%
same,growth,[16],-60.5% (active)
same,growth,[17],15.6%
same,growth,[18],7.72% (active)
same,growth,[19],19.1%
same,growth,[20],41.8%
same,growth,[1],-15.1% (active)
CNC(=O)c1cc(Oc2ccc3nc(NC(=O)c4ccc5ncccc5c4)sc3c2)ccn1,growth,[1],73.7%
